# In ChEMBL document CHEMBL3988442, “University of Dundee, Small-Polar-MMV Screening Library” (2021):
# Among all 48,000 compounds or so, about 13,000 (27%) showed an effect of 50% or more. The list shows a part of the results.
# Test system: Wolbachia pipientis
# Assay: Anti-Wolbachia Cell-Based Screen
# Type: functional
# Set-up: scale not given: in the data most compounds retested in dose-response had high values
# Conditions: 5 µM
row,SMILES,Percent Effect
1,CCc1noc(CNc2cc3c(cc2Cl)OCCCO3)n1,-0.8134%
2,Cc1cccnc1CN1CCN(C(=O)CCn2ccccc2=O)CC1,-35.18%
3,COc1ccccc1CN(C)C(=O)CN1C(=O)OC[C@@H]1c1ccccc1,-5.71%
4,O=S(=O)(CC1CC1)c1ncc(CN2CCOCC2)n1CC1CCCO1 (stereo not drawn),1.621%
5,Cc1ccc(-c2cc(C(=O)NCCCc3csc(N)n3)[nH]n2)s1,-6.732%
6,CSc1ccc(CN2CCC(CCC(=O)Nc3ccccc3)CC2)cc1,8.024%
7,COc1ccc(CCNC(C)c2ccc3[nH]c(=O)[nH]c3c2)cc1OC (stereo not drawn),106.6%
8,Cc1cnn(CCNCc2cc(C)no2)c1,0.9077%
9,O=C(NCCCn1cccn1)C1(c2ccc(F)cc2)CC1,-8.161%
10,CC(C)N1CC2(CCCN(c3ncc(Cl)cc3F)C2)CCC1=O (stereo not drawn),-5.351%
11,CCC(CO)N(CC=C(C)C)Cc1ccsc1 (stereo not drawn),-1.911%
12,CNS(=O)(=O)CCCN1CCN(C(C#N)c2ccccc2)CC1 (stereo not drawn),112.4%
13,Cc1nn(C)c2nc(N(Cc3ccccn3)CC3CCCO3)sc12 (stereo not drawn),-1.375%
14,Cc1cnn(CC2CCCN2C(=O)c2cccnc2-n2cncn2)c1 (stereo not drawn),106.4%
15,CCn1c(NCc2ccco2)nc2c(C)nn(C)c2c1=O,25.01%
16,O=C(NCCn1ccnc1)c1csc2c1CCCC2,1.844%
17,CNC(=O)c1ccc(=O)n(Cc2csc(C(C)(C)C)n2)c1,14.6%
18,CCN1C[C@H]2C3(CCN(C(=O)NC(C)C)CC3)CC[C@@]2(C(=O)N(C)C)C1.O=C(O)C(F)(F)F,-2.762%
19,Cc1cccc(OCCNC(=O)Cn2ccc(C)cc2=O)c1,104.8%
20,Cc1ccc([C@@H]2CN(C(=O)c3cc(C)no3)C[C@H]2NC(=O)C2CC2)cc1,-6.322%
21,C=C(C)COc1cccc(C(=O)N2CCC(O)(c3ccccc3)CC2)c1,-7.065%
22,O=C(CCCC1CCCC1)NS(=O)(=O)CC1CC1,4.87%
23,COc1ccc(F)cc1C(=O)N1CCC2(CCC(=O)N(C(C)C)C2)CC1,-13.7%

row,SMILES,Percent Effect
1,O=C(c1ccc(Cl)s1)N1CCCn2nc(CN3CC[C@H](F)C3)cc2C1,0.8139%
2,Cc1ccccc1C1CCN(C(=O)CCNC(=O)C(C)(C)C)C1 (stereo not drawn),-3.334%
3,O=C(CC(F)(F)F)N1CCC2(CCCN(c3nncs3)C2)C1 (stereo not drawn),-11.31%
4,CC(=O)N1CCCC(Cc2cncc(Br)c2)C1 (stereo not drawn),130.8%
5,CN(C)CC(c1ccccc1)N(C)C(=O)c1cccc(NCC(=O)O)c1 (stereo not drawn),104.1%
6,CCc1nccn1-c1cncc(C2CCCN2Cc2cccnc2)n1 (stereo not drawn),-2.141%
7,CCOCc1ccc(CNc2nc(OC)ncc2Cl)cc1,-6.174%
8,CCC(SC)C(=O)N1CCC(n2cccn2)CC1 (stereo not drawn),-7.031%
9,Cn1ncc2c1C(COCC1CC1)CN(CC1CC1)C2 (stereo not drawn),3.494%
10,CC(Cc1cnccn1)NC(=O)c1cccc(CC2CCNCC2)c1 (stereo not drawn),-6.406%
11,Cc1nc(CNC2CC(=O)N(CCc3cccc(Cl)c3)C2)c[nH]1 (stereo not drawn),91.72%
12,Cc1nnsc1CN1CC[C@@](O)(C2CCC2)[C@H](C)C1,-20.69%
13,O=C(c1ncn2c(C3CCN(CC4CC4)CC3)ccnc12)N1CCCC1,-17.31%
14,CCc1ccc(C(=O)N2CCC(c3nncn3CC)CC2)o1,130.6%
15,COCC(=O)NCc1cc(=O)n2c(n1)CN(Cc1ccccc1)CCC2.O=C(O)C(F)(F)F,93.29%
16,CC(=O)N1CCC(N[C@@H]2CC[C@@H]2NS(=O)(=O)c2cccnc2)CC1,-3.734%
17,CN1CCN(Cc2noc(-c3cc(-c4ccccc4F)n[nH]3)n2)CC1,-9.744%
18,NC(=O)CN(CC1CCOC1)C1CC1 (stereo not drawn),12.45%
19,CCc1cc(N(C)Cc2noc(CC(C)C)n2)ncn1,121.1%
20,CN(CC(=O)N1CCCC1c1noc(C2CC2)n1)S(C)(=O)=O (stereo not drawn),-4.579%
21,Cc1cccc(Nc2cc(C3CCCN(CC(N)=O)C3)ccn2)n1.O=CO.O=CO (stereo not drawn),109.2%
22,CNC(=O)C1(C)CN(Cc2cn(C)c3ccc(F)cc23)CCO1 (stereo not drawn),119.3%
23,CCC(C)(NCc1nc(C)c(C)o1)c1nccs1 (stereo not drawn),-14.02%

row,SMILES,Percent Effect
1,Cc1nnc(SCC(=O)NCC(c2ccccc2Cl)N(C)C)s1 (stereo not drawn),-0.8898%
2,CC(C)C[C@H](Nc1nc(C2CCCC2)nc2c1cnn2C)C(N)=O,1.529%
3,CCCNC(=O)C1CCN(CC2(O)CCC(C)CC2)CC1 (stereo not drawn),-9.033%
4,CCOC(=O)C1CCN(C(=O)Cn2ccc3cc(Br)ccc32)CC1,16.73%
5,CCc1csc(C2CCCN(C(=O)C3=NN(CC)C(=O)CC3)C2)n1 (stereo not drawn),7.447%
6,Cc1[nH]c2ccc(Cl)cc2c1CCNc1ncnc2c1CCNC2,12.31%
7,CSCC(=O)N1C[C@H]2CC[C@@H]1CN(C1Cc3ccccc3C1)C2,0.6506%
8,N#CC1(C(=O)N2CCN(c3nccs3)CC2)CCCCC1,-10.71%
9,CC(O)CN1CCN(C(=O)c2cnc(OC(C)C)c(Cl)c2)CC1 (stereo not drawn),-53.57%
10,CCSc1ncc(CN2CCN(c3nc(C)cnc3C)CC2)cn1,-7.047%
11,Cc1ccc(OCC(O)Cn2ncc3cnn(C)c(=O)c32)cc1 (stereo not drawn),-11.22%
12,Cc1cccc(CN2CCC3(CC2)COC(COCC2CC2)C3)n1 (stereo not drawn),102.1%
13,CC(C)(C)Cc1noc2ncc(C(=O)N3CCC3)cc12,-0.07347%
14,Cc1nc(-c2cc(C(=O)O)co2)cs1,4.91%
15,COc1cc(C(C)=O)ccc1OCC(=O)c1cccn1C,70.23%
16,COCCN1CCCC2(CCN(c3nc(C)nc4c3CCC4)C2)C1=O (stereo not drawn),-6.714%
17,CC(C)CN1C(=O)C2(CCCC2)NC12CCSCC2,-2.921%
18,CC(C)(C)c1noc(CCCC(=O)N2CCNC(=O)CC2)n1,-18.62%
19,CCCNC(=O)CCNC1CSCCc2ccccc21 (stereo not drawn),-10.65%
20,COCCN1CCC2(CCN(c3ncccn3)CC2)C1=O.O=C(O)C(F)(F)F,97.58%
21,CC(NC(=O)NCc1ccoc1)c1ccc2c(c1)CC(=O)N2 (stereo not drawn),110.9%
22,c1ccc(-c2nc3c(c(NCc4n[nH]c5c4CCC5)n2)CCNC3)cc1,-30.21%
